Source: PubChem (National Center for Advancing Translational Sciences (NCATS))
TCR activator – T cell receptor activation; primary human leukocytes, anti-CD3, IL-2 HTRF, 48 h; Potency, µM (highest dose often 9.22 µM), without a hit: at the top dose activation of IL-2 secretion, most hits filed as activators; 330,000 tested, under 10 active; AID 504894; also: % of control where 0% means no effect
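1) Mix primary human leukocytes, a-CD3 beads and compound. 2) Incubate 48 hr. 3) Add HTRF IL-2 reagents (a-IL-2-K, a-IL-2-d2).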
BRCA1 expr act – increases BRCA1 expression; MCF7-BRCA1-FFLuc reporter, luminescence, 48 h; response scale: scaled: vehicle 0%, 10 µM genistein 100%; Potency, µM (series often up to 46.1 µM), for inactives: at the top dose activation, actives largely listed as activators; 1.1% of 380,000 active; AID 624202; also: potency is read from the fitted curve at half-maximal effect; nearly all actives have a fitted effect of over 80% in size
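MCF7-BRCA1-FFLuc, 2000 cells/well; 2 h attach, 37 °C/5% CO2; compound 48 h; luciferase substrate 15 min; luminescence end-point. Norm. to genistein 10 microM max activation and DMSO; concentration-response curves fitted.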
p53 reactivator – mutant p53 re-activation in reporter cells. 0.063% of 320,000 active. Potency, µM (titrated, usually from 92.2 µM), for inactives: top-dose activity change, positive = activation, most hits filed as activators. H1299 p53-A138V BP100-luciferase reporter, luminescence, 24 h. AID 504706; also: potency is read from the fitted curve at half-maximal effect; % of control where 0% means no effect; nearly all actives have a fitted effect of over 45% in size
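p53-null H1299 cells stably carrying temperature-sensitive p53-A138V and a BP100-luciferase reporter were pinned with compounds (4-point, 1:5 series) and held 24 hrs at 37 deg C. Luminescence was read 10 min after detection reagent.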
IL2 activator – activates IL-2 in a cell-based reporter assay; activation, % (series mostly up to about 46 µM); IL-2 activation reporter assay, cell-based qHTS; stimulated with anti-CD3/CD4/CD28 beads; in transgenic mouse T cells; AID 652025; 0.065% of 360,000 active; in the data active = activation above about 50%; inconclusive = mostly about 30% to 49%; also: 0% is about no effect
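Readout is EGFP and DsRed signal by fluorescent plate cytometry after 18 h at 37 degrees C. Transgenic mouse T cells (750/well) received compound for 60 min before bead stimulation (anti-CD3, anti-CD4, anti-CD28); memory T cells served as non-tolerant control.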
Mito fusion act – inhibitors of mitochondrial division or activators of mitochondrial fusion; AID 485298; S. cerevisiae fusion-defective mutant growth rescue, CellTiterGlo 48 h; Potency, µM (top dose mostly 46.1 µM), inactives show at the highest dose growth rescue (activation), most hits filed as activators; 0.23% of 320,000 active; also: potency is read from the fitted curve at half-maximal effect; % of control where 0% means no effect; nearly all actives have a fitted effect of over 45% in size
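Compounds are tested for their ability to restore growth of mitochondrial fusion-defective yeast strains at non-permissive 37C in YPEG medium over 48 hours. Viability is quantified by luciferase luminescence.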
* marks the source's active call; other numbers are inactive results; ? = inconclusive; nt = not tested or not shown; ! = repeats disagree; [ ] = remark or other dose. An excerpt weighted towards active compounds, which were near 1.3% of everything screened. Unless noted, calls follow the shape of the dose curve; as a rule, active = well fitted curve in the direction sought with a large enough effect; inconclusive = small, poorly fitted or top-dose-only effect, or another doubt; inactive = no such curve, though single readings can be large; an effect the other way counts as inactive or inconclusive.

SMILES	TCR activator	BRCA1 expr act	p53 reactivator	IL2 activator	Mito fusion act
O=C(Nc1ccccc1)Nc1ccc(-n2ccc(C(F)(F)F)n2)cc1	3%	3.5µM*	?	-1	-4%
S=C(NCCCc1cnc[nH]1)NCCCN(Cc1ccc(Cl)cc1)c1cc(-c2ccccc2)ccn1	nt	0%	nt	nt	nt
O=C1C=C(c2ccccc2)CC(/C=C/c2ccccc2)C1 (stereo not given)	1%[46.1 µM]	-2%	4%	0	16µM*
COc1ccc(-c2nnc(-c3cccs3)o2)cc1OC	-1%	5µM*	?	-1	10%
Cc1ccc(OCCn2c(=O)sc3ccccc32)cc1	-2%[46.1 µM]	5.6µM*	?	-4	8%
COc1ccc(C2OC3=C(Nc4cc(C)c(C)cc4N3)C2=O)cc1 (stereo not given)	1%	2.8µM*	?	0	-8%
CSc1nsc(NC(=O)OCc2ccc(Cl)cc2)n1	nt	-2%	-14%	-1	-9%
O=C(COc1ccccc1C(=O)Nc1ccccc1)Nc1ccccc1Cl	nt	-51%	nt	nt	nt
Cc1cnc(NC(=O)CSc2nnc(COc3ccccc3)o2)s1	-1%	-17%	-6%	1	-2%
COc1ccc(C2=NCN(c3ccc(C)cc3)C(=S)N2)cc1	-4%	4µM*	11%	0	-1%
CCCc1cc(=O)oc2c3c(ccc12)OCN(Cc1ccc(OC)cc1)C3	nt	5%	nt	nt	nt
O=C(Nc1ccc2c(c1)OCO2)Nc1ccc(Br)cn1	17%	2.8µM*	?	0	-7%
Cc1ccc(N(C)S(=O)(=O)c2cccc(C(=O)Nc3nc4ccccc4[nH]3)c2)cc1	-4%[46.1 µM]	-70%	20%	0	20µM*
CCc1cccc(N=c2c([N+](=O)[O-])nn(-c3ccc(Cl)cc3)n2O)c1	nt	-38%	18%	-1	18µM*
Cc1ccc(C(=O)O/N=C(\N)c2ccc(C(F)(F)F)cn2)cc1	-9%	?	?	4	25%
CC1CCCCN1C(=O)COC(=O)c1ccc(N2CCCC2=O)cc1 (stereo not given)	nt	34%	0%	3	nt
Cc1ccc(/C(N)=N/OC(=O)Cc2cccs2)cc1	1%	11µM*	?	-3	-5%
CCCS(=O)(=O)NCc1cn2cccc(C)c2n1	1%[46.1 µM]	20%	10%	1	-6%
CN(C)c1ccc(/C=C/c2cccc3cc4ccccc4nc23)cc1	nt	-68%	nt	nt	nt
Cc1cccc(NC(=O)c2ccc3nccnc3c2)n1	-7%	13µM*	12%	5	2%
N/C(=N\OC(=O)COc1ccc(Cl)cc1Cl)c1ccncc1	8%	1.1µM*	3%	0	?
C/C(=N/NC(=O)c1ccccn1)c1c[nH]c2ccccc12	-4%	7.1µM*	9%	0	3%
COc1ccc(OC)c(NC(=O)CCc2nc(-c3ccc(C)cc3)no2)c1	nt	12%	nt	nt	nt
Cc1ccsc1/C=N/N=C/c1sccc1C	nt	2.2µM*	nt	0	-6%
CCOc1ccc(N/C=C\C(=O)c2ccc3c(c2)OCO3)cc1	-1%	4.5µM*	nt	14	nt
SMILES	TCR activator	BRCA1 expr act	p53 reactivator	IL2 activator	Mito fusion act
COc1ccc(-c2cc3ccc(OCC(C)=O)cc3oc2=O)cc1	-3%	?	?	-2	1%
O=C(COc1ccccc1)Nc1nc2c(s1)CCCC2	-2%	3.2µM*	19%	0	-9%
C[N+]1(CC(=O)c2ccc(O)c(O)c2)CCOCC1	nt	6%	nt	nt	nt
CN(C)CCN(C(=O)C1CCCCC1)c1nc2cc3c(cc2s1)OCCO3	nt	11µM*	nt	-2	nt
COc1cccc(-c2cnc(C(O)c3ccc(C)cc3)[nH]2)c1 (stereo not given)	nt	18%	nt	0	nt
CCn1c(SCC(=O)NCc2ccco2)nnc1-c1ccc(N(C)C)cc1	nt	14%	nt	nt	nt
COc1ccc(CN(Cc2ccccc2)C(=O)c2ccco2)cc1COc1ccc(NC(C)=O)cc1	nt	-21%	nt	nt	nt
O=C(C[n+]1c(Cl)ccc2ccccc21)c1ccc2ccccc2c1	nt	1%	nt	nt	nt
Cc1cc(NC(=O)c2cccs2)ncc1NC(=O)c1cccc(F)c1	9%	91%	8%	1	6%
CCCCc1cc(=O)oc2cc(OS(C)(=O)=O)ccc12	0%[46.1 µM]	5%	-1%	0	16µM*
CCc1cccc(NC(=O)CCc2c(C)nc3c(-c4ccccc4)c(C)nn3c2C)c1	nt	-4%	nt	nt	nt
O=C(NNc1ccccc1F)c1sccc1Cl	nt	31%	nt	nt	nt
O=C(NC(=S)Nc1ccccn1)c1ccco1	1%[46.1 µM]	78%	?	-1	-6%
COc1ccccc1NC(=O)Nc1nc2ccc(S(N)(=O)=O)cc2s1	-1%	4µM*	13%	-1	-1%
CCCNC(=O)c1cccc(Br)c1	2%	-1%	0%	0	-7%
Cc1cc(C)nc(NC(=O)c2cccs2)n1	-4%	13%	8%	2	4%
CC(=O)Nc1ccc2nc3ccccc3nc2c1	7%	5.6µM*	14%	-1	4%
CC(NC(=O)C12CC3CC(CC(C3)C1)C2)C(=O)NN=Cc1ccc([N+](=O)[O-])o1 (stereo not given)	-7%	-84%	?	0	nt
CCCCc1c(C)c2ccc(OCC(C)=O)cc2oc1=O	5%	?	?	-5	12%
N#C/C(=C\c1ccc(OCc2ccc(F)cc2)cc1)C(=O)Nc1cccc(C(=O)O)c1	8%	11µM*	?	0	-1%
Cc1ccc(C(=O)O/N=C(\N)c2cccc([N+](=O)[O-])c2)cc1	0%	3.2µM*	?	5	-2%
Cc1ccc(NC(=O)c2ccccc2)cc1C	5%	8%	8%	0	4%
O=C(CSc1nc2ccccc2n1CC(=O)N1CCCC1)NCc1ccc2c(c1)OCO2	1%	-10%	-5%	-2	2.8µM*
O=c1c2ccccc2nc(/C=C/c2cccc(Br)c2)n1CCCO	-10%	-61%	-2%	-1	11µM*
CCN(Cc1ccccc1)c1ccc(/C=C(\C#N)c2ccccn2)cc1	0%[46.1 µM]	5µM*	?	1	0%
SMILES	TCR activator	BRCA1 expr act	p53 reactivator	IL2 activator	Mito fusion act
COc1cc(/C=C/c2cncc(/C=C/c3cc(OC)c(OC)c(OC)c3)c2)cc(OC)c1OC	nt	14%	nt	nt	nt
CC(=O)Nc1ccc(OCc2cccc([N+](=O)[O-])c2)cc1	-4%	?	4%	7	-12%
CC(=O)Oc1ccc(C2OC(=O)c3ccccc3N2C(C)=O)cc1 (stereo not given)	5%	3%	7%	2	-7%
Cc1ccccc1C(=O)Nc1ccc2nc(SCC(=O)N3CCc4ccccc43)sc2c1	nt	0%	nt	nt	nt
COc1ccc(CNC(=O)c2cc3c(=O)n4ccccc4nc3n(Cc3cccnc3)c2=N)cc1	-36%	-3%	-1%	95*	-14%
Cc1nc([N+](=O)[O-])cn1CC(O)c1ccc2c(c1)OCCO2 (stereo not given)	nt	0%	nt	nt	nt
